CHX counter: counter-screen hit for Shiga toxin inhibitors, cycloheximide; max response, %; hit rate 12% among 300,000; cell reporter, cycloheximide protein synthesis inhibition counterscreen; in the data active = max response mostly above about 13%, no sharp cut-off; inactive = mostly below about 14%; also: read at 38.3 µM for the half of the compounds with a filed dose
Shiga toxin inh: blocks Shiga toxin action in Vero cells; Vero cells, Shiga toxin protein synthesis inhibition reporter; inhibition, % at 38.7 µM; hit rate 9.2% among 290,000; AID 2315; in the data active = inhibition mostly above about 28%, no sharp cut-off; inactive = mostly below about 43%
HCV inhibitor: inhibitors of hepatitis C virus infection. hit rate 3.4% among 340,000. AID 651820. Huh7.5.1 HCVcc-Cre infection, luciferase reporter, 44 h. Potency, µM (doses to about 41.8 µM), actives largely listed as inhibitors
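Cells seeded at 1,000/well and cultured 4 h, then compounds added followed by HCVcc-Cre virus (~0.5 moi). After 44 h further culture, luciferase substrate was added, plates held 15 min at room temperature, and luminescence read for 15 sec.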
Pf growth 48h: inhibits P. falciparum growth in the first generation, 48 h; Potency, µM (series often up to 28.7 µM), most hits filed as inhibitors; P. falciparum luciferase growth in erythrocytes, 48 h; hit rate 5.9% among 310,000
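Here the parasites carry a stable luciferase gene and grow inside erythrocytes in Albumax-based RPMI medium with compound for one erythrocytic cycle. Activity is scored as loss of luminescent signal.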
Pf growth 96h: inhibits malaria parasite growth, 96 h; P. falciparum luciferase reporter growth, 96 h; Potency, µM (doses to about 28.7 µM), actives largely listed as inhibitors; hit rate 6.9% among 320,000; AID 504834
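Plates of compound plus infected erythrocytes (2% hematocrit, 0.05% parasitemia final) incubate 96 hours, 37 C, 5% CO2. Detection reagent added; reduced luminescence from the parasites' luciferase reporter flags inhibition.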
AMA1-RON2 inh: inhibitors of Plasmodium falciparum AMA1-RON2 interaction | AlphaScreen AMA1-biotinylated RON2 peptide binding | Potency, µM (series often up to 58.2 µM), usual class: inhibitors | hit rate 0.2% among 360,000; also: nearly all actives have a fitted effect of over 45% in size
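AMA1 (3D7) with his tag at 25 nM final met compounds first, then biotinylated RON2 peptide at 25 nM; detection used donor plus acceptor beads, 10 µg/mL apiece, read by AlphaScreen after 30 min at room temperature.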
Of the large screens only hits and unclear results are named; the others gave an inactive call. Compounds with a hit are over-represented: about 21% of the library has one in this group of screens. Unless noted, calls follow the shape of the dose curve; as a rule, active = well fitted curve in the direction sought with a large enough effect; inconclusive = small, poorly fitted or top-dose-only effect, or another doubt; inactive = no such curve, though single readings can be large; an effect the other way counts as inactive or inconclusive.

Cc1cc(NC(=O)CSc2ccc(-c3nc4cc(C)c(C)cc4[nH]3)cn2)no1	CHX counter 38, Shiga toxin inh 60, Pf growth 48h 3.3µM
Cc1ccc(C(=O)N/C(=C\c2ccc(-c3ccc(Br)cc3)o2)C(=O)NCCCN(C)C)cc1	HCV inhibitor 2µM, Pf growth 48h inconclusive, Pf growth 96h inconclusive
Cc1nc(N2CCCCCC2)c2ccccc2n1	HCV inhibitor 10µM, Pf growth 96h inconclusive (no result: Shiga toxin inh)
Cc1cccc(CN2[C@H](COC(=O)Nc3ccccc3)C=CS2(=O)=O)c1	none (no result: CHX counter, Shiga toxin inh, HCV inhibitor, Pf growth 48h, Pf growth 96h)
COc1cccc(N2CCN(C(=O)/C=C/c3ccco3)CC2)c1	CHX counter 41, Pf growth 48h inconclusive, Pf growth 96h inconclusive
COc1ccc(N2CCN(C(=O)CNC(=O)c3cccc(Br)c3)CC2)cc1	none
Cc1ccc(CSCc2ccc(C(=O)NC3CC3)o2)cc1	Pf growth 48h 1.2µM, Pf growth 96h inconclusive
COc1ccc([C@H]2C[C@@H](O)[C@H](n3cc(-c4ccc(F)cc4)nn3)CN2C(=O)C2CCCCC2)cc1	none (no result: CHX counter, Shiga toxin inh, HCV inhibitor, Pf growth 48h, Pf growth 96h)
CCN(CC(=O)NCc1ccc(Cl)cc1)C(=O)c1cc2ccccc2o1	none
O=C(Nc1cccc(F)c1)N1CCc2nc(NCc3cccc(Oc4ccccc4)c3)ncc2C1	none (no result: CHX counter, Shiga toxin inh, HCV inhibitor, Pf growth 48h, Pf growth 96h)
Cc1cc(C(=O)CSc2nnc(NCc3ccccc3)s2)c(C)n1C	HCV inhibitor inconclusive, Pf growth 48h inconclusive
COc1ccc(S(=O)(=O)NCC2CC3C=CC2C3)cc1OC (centres undefined)	none (no result: HCV inhibitor)
Cc1nnc(N/N=C\c2ccc(-c3cccc(C(=O)O)c3)o2)n1N	none
NS(=O)(=O)c1ccc(CCNC(=O)CCCOc2ccccc2)cc1	none
COc1ccc(CN2C(=O)CCCC2(C)c2nc3ccccc3[nH]2)cc1 (centres undefined)	none (no result: CHX counter, Shiga toxin inh, HCV inhibitor, Pf growth 48h, Pf growth 96h)
CC(/C=N/NC(=O)c1cc(C2CC2)[nH]n1)=C\c1ccccc1	CHX counter 9.5
O=C(N/N=C/c1ccsc1)c1cc2ccccc2o1	CHX counter 62, Shiga toxin inh 41
COc1ccc(CCN2CC(O)=C(c3nc(C)cs3)C2=N)cc1OC	none
COC(=O)/C(=C1/Oc2ccc(C)cc2S1)C(F)(F)F	CHX counter 25, Shiga toxin inh 57, Pf growth 96h inconclusive
Cc1ccc(Cn2c(=O)n(-c3ccccc3)c(=O)c3ccc(C(=O)NCc4ccco4)cc32)cc1	Pf growth 48h inconclusive
O=c1[nH]cnc2sc(-c3ccccc3)cc12	CHX counter 56 (no result: Pf growth 48h)
CCOc1cc2c3c(c1)C1(C(=O)N3C(C)(C)C=C2C)C(C#N)=C(N)Oc2cc(O)ccc21 (centres undefined)	HCV inhibitor inconclusive, Pf growth 48h 4.7µM (no result: Pf growth 96h)
CCOc1ccc(CN(C)C(=O)CNC(=O)c2ccccc2)cc1	Pf growth 48h inconclusive, Pf growth 96h inconclusive
O=C(CCS(=O)(=O)c1ccc(F)cc1)N1CCN(c2ccccc2)CC1	none (no result: CHX counter, Shiga toxin inh)
O=S(=O)(/N=C(/NC(=S)Nc1ccccc1)c1ccccc1)c1ccc(Cl)cc1	CHX counter 41.1, Shiga toxin inh 100.7, Pf growth 96h inconclusive
COc1cccc(NC(=O)NCc2ccccc2F)c1	CHX counter 40, Shiga toxin inh 97, HCV inhibitor inconclusive
COc1ccc(N2CCN(S(=O)(=O)c3cc(-c4cc(C)no4)ccc3C(C)C)CC2)cc1	HCV inhibitor inconclusive, Pf growth 48h inconclusive, Pf growth 96h inconclusive
CCOC(=O)C1CCN(c2c(NCc3ccc(C(=O)Nc4ccc(C)cc4)cc3)c(=O)c2=O)CC1	HCV inhibitor inconclusive, Pf growth 48h 4.65µM, Pf growth 96h 4.15µM
COc1ccc(-c2cc(C(=O)Nc3cc(C)ccc3O)no2)cc1	CHX counter 14, HCV inhibitor inconclusive, Pf growth 96h 3.3µM
CN(CC1CCOCC1)C(=O)CC1C(=O)NCCN1C/C=C/c1ccccc1 (centres undefined)	Pf growth 96h 4.7µM
O=C(COc1ccccc1C(=O)NCc1ccccn1)Nc1ccc(Br)cc1	none
Cc1ccc(C(=O)c2ccc(O)cc2)cc1C	CHX counter 17.6
Cc1cccc(COC[C@H](Cc2ccccc2)N2CCN(C(=O)c3ccc(Cl)c(Cl)c3)CCC2=O)c1	none (no result: CHX counter, Shiga toxin inh, HCV inhibitor, Pf growth 48h, Pf growth 96h)
Nc1ccc(Oc2ccc3c(c2)C(=O)N(CC2CCCO2)C3=O)cc1 (centres undefined)	CHX counter 42, Shiga toxin inh 50, Pf growth 48h inconclusive
CN(C)c1cccc2c(S(=O)(=O)NC(=O)[C@H]3O[C@@H](n4cnc5c(N)ncnc54)[C@H](O)[C@@H]3O)cccc12	none (no result: CHX counter, Shiga toxin inh, HCV inhibitor, Pf growth 48h, Pf growth 96h)
Cc1cc(OCC(=O)Nc2ccc(CN3CCOCC3)cc2)c2c(C)c(C)c(=O)oc2c1	HCV inhibitor 11µM, Pf growth 48h inconclusive, Pf growth 96h inconclusive
Cc1ccc(SCc2nc(-c3cccnc3)no2)cc1	CHX counter 21, Shiga toxin inh 53
CNc1ccc(Oc2nc([N+](=O)[O-])nn2C)cc1	Pf growth 96h inconclusive
N#Cc1ccc(C(=O)Nn2cnnc2)cc1	none
COc1ccccc1NS(=O)(=O)c1ccc(C)c(NC(=O)c2c(C)noc2C)c1	none (no result: CHX counter, Shiga toxin inh)
Cc1ccc(S(=O)ONc2cccc(NOS(=O)c3ccc(C)cc3)c2)cc1 (centres undefined)	none (no result: CHX counter, Shiga toxin inh, HCV inhibitor, Pf growth 48h, Pf growth 96h)
O=C(NCc1cccs1)c1ccc(N2CCCCC2)nc1	CHX counter 53, Shiga toxin inh 112, HCV inhibitor inconclusive, Pf growth 48h inconclusive
COc1cc(Cl)c(CNC[C@H]2O[C@@H](n3cnc(C(N)=O)n3)[C@H](O)[C@@H]2O)c(Cl)c1O	none (no result: CHX counter, Shiga toxin inh, Pf growth 48h, Pf growth 96h)
COc1ccc(C2N(c3ccccc3)CCN2c2ccccc2)cc1O	CHX counter 26, Shiga toxin inh 59, AMA1-RON2 inh inconclusive
Cc1ccc(S(=O)(=O)N=Nc2c(O)[nH]c3ccccc23)cc1	Pf growth 96h 12µM
COc1ccc(NC(=O)CN(C)CC(=O)Nc2cccc(S(=O)(=O)N(C)c3ccccc3)c2)cc1	HCV inhibitor inconclusive, Pf growth 48h inconclusive, Pf growth 96h inconclusive
Cc1ccccc1/C=C1\CCCc2ccccc2C1=O	CHX counter 45, Shiga toxin inh 80
CCO[C@@H]1OC(C(=O)Nc2ccccc2)=C[C@H](c2ccccc2)[C@H]1CCCO	none
CS(=O)(=O)c1ccc2nc(NC(=O)c3ccc(Cl)cc3)sc2c1	CHX counter 15.6, Pf growth 96h inconclusive
Cc1ccccc1-n1c(/C=C/c2ccc(N(C)C)cc2)nc2ccccc2c1=O	none (no result: HCV inhibitor, Pf growth 48h, Pf growth 96h, AMA1-RON2 inh)
O=C(N/N=C/c1cccc(F)c1)c1csc2c1CCCC2	CHX counter 55.2, Shiga toxin inh 94.7
COc1cc(/C=c2\sc3n(c2=O)CCCN=3)ccc1O	CHX counter 25
C#CCOCCOCCOCCNc1nc(N2CCN(C(=O)[C@H](CCC(=O)O)n3cc(C(N)CC(C)C)nn3)CC2)nc(N2CCN(C(=O)[C@H](Cc3cc4ccccc4[nH]3)n3cc(C(N)CC(C)C)nn3)CC2)n1 (some centres undefined)	none
Cc1nc(N(C)C2CCCCC2)c2nnn(Cc3ccc(F)cc3)c2n1	none (no result: CHX counter, Shiga toxin inh, HCV inhibitor, Pf growth 48h, Pf growth 96h)
Cc1ccc([N+](=O)[O-])cc1NC(=O)C1CCCC1	HCV inhibitor inconclusive, Pf growth 96h inconclusive
O=C(N=C1c2ccccc2CN1c1ccc(F)c(F)c1)c1cccnc1	CHX counter 28.7, Pf growth 48h inconclusive
